# Screens: PubChem, The Scripps Research Institute Molecular Screening Center
# CTSL1 counter – counter-screen for PFM18AAP inhibitors: inhibitors of F. hepatica cathepsin L1; recombinant F. hepatica cathepsin L1, Z-Leu-Arg-MCA fluorescence; inhibition, % at 5.96 µM; 0.49% of 300,000 active;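 active = inhibition above the mean of all tested compounds plus 3 SD, set per screening campaign, cut at about 17% in these data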;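 note: 0% = plate median of test compound wells and 100% = 1 µM Z-Phe-Ala-diazomethylketone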
# pPAFAH FP inh – pPAFAH (human) enzyme inhibition; 1.5% of 330,000 active; recombinant pPAFAH, FP-rhodamine probe fluorescence polarization; AID 463082; inhibition, % at 3.39 µM;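 active = inhibition above the mean inhibition across the screen plus 3 SD, cut at about 25% in these data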;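 note: inhibitors block binding of the rhodamine activity-based probe so polarization drops; 0% = enzyme with DMSO and 100% = wells lacking pPAFAH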
# PAFAH1B2 inh – inhibitors of human PAFAH1B2; P68402; recombinant PAFAH1B2, FP-rhodamine activity probe, fluorescence polarization; inhibition, % at 3.39 µM; 1.2% of 340,000 active; AID 492953;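 active = inhibition above the mean of all tested compounds plus 3 SD, cut at about 24% in these data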;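 note: 0% = enzyme with DMSO and 100% = wells lacking PAFAH1B2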
# Target sequence (P68402 whole entry, looked up): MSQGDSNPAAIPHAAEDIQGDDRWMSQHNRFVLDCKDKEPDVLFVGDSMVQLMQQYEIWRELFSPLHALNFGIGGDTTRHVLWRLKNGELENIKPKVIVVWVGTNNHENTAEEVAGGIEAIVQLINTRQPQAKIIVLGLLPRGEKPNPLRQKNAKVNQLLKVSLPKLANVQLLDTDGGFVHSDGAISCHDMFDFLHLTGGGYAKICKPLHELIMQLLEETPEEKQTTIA
# PP5 primary – PP5 (human) phosphatase inhibition; P53041; purified PP5c, OMFP substrate fluorescence; inhibition, % at 6.7 µM; 0.18% of 320,000 active; AID 1987;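 active = inhibition above the campaign's mean inhibition across all tested compounds plus 3 SD, cut at about 9.5% in these data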;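 note: 0% = DMSO only and 100% = 100 µM cantharidin control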
# PAFAH2 inh – inhibitors of human PAFAH2 | Q99487 | recombinant PAFAH2, FP-rhodamine activity probe, fluorescence polarization | 0.99% of 340,000 active | inhibition, % at 3.39 µM;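 active = inhibition above the mean over all tested compounds plus 3 SD, cut at about 30% in these data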;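 note: inhibitors block probe labeling of enzyme so polarization drops; 0% = enzyme with DMSO and 100% = wells lacking PAFAH2 protein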
# PAFAH1B3 FP inh – inhibitors of human PAFAH1B3; inhibition, % at 3.39 µM; 0.28% of 340,000 active; recombinant PAFAH1B3, FP-rhodamine probe, fluorescence polarization; Q15102;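 active = inhibition above the screen-wide average of all tested compounds plus 3 SD, cut at about 25% in these data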;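 note: 0% = enzyme with DMSO only and 100% = wells lacking PAFAH1B3 protein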
# Target sequence (Q15102 whole entry, looked up): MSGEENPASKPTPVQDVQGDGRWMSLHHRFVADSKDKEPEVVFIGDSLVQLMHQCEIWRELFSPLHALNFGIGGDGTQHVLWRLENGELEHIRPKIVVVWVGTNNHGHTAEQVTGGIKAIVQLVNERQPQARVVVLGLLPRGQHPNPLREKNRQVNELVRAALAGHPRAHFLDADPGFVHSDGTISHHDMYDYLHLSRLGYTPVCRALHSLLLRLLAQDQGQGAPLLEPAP
# pPAFAH confirm – confirmation of human plasma PAF acetylhydrolase (pPAFAH) inhibitors; AID 463230; 72% of 2,300 active; shares compounds with pPAFAH FP inh; inhibition, % at 3.39 µM; recombinant pPAFAH, FP-Rh probe fluorescence polarization;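 active = mean inhibition of the triplicate above the hit cutoff set for the earlier primary screen, cut at about 25% in these data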;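 note: 0% = enzyme with DMSO and 100% = wells lacking pPAFAH enzyme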
# Numbers without * were called inactive; / = not tested or not shown. The list is not random: actives were taken first. Their share in the collection is about 3%.
SMILES,CTSL1 counter,pPAFAH FP inh,PAFAH1B2 inh,PP5 primary,PAFAH2 inh,PAFAH1B3 FP inh,pPAFAH confirm
Cc1ccnc(NCc2ccccc2O)c1,0,41*,1,-1,4,7,1
O=C(CCC(=O)N1CCCCC1)Nc1nnc(C2CCCCC2)s1,-2,7,-4,-2,0,5,/
Cc1ccc(C(=O)NCC(=O)OCCCOC(=O)CNC(=O)c2ccc(C)c(C)c2)cc1C,/,4,13,6,1,4,/
CCC(C)(C)NC(=O)C(c1ccccc1Cl)N(C(=O)CCC(=O)Nc1cc(C)on1)c1ccc(NC(C)=O)cc1 (configuration not stated),0,-5,3,0,4,-1,/
O=C(CNC(=O)c1sc2ccccc2c1Cl)NC1CC1,-3,2,-3,2,-10,0,/
O=C(NCCc1nnc2ccc(NCCCN3CCOCC3)nn12)c1ccccc1,1,-1,7,-2,1,5,/
O=C(N/N=C1/CC2CCC1C2)c1cc2ccccc2cc1O (configuration not stated),3,46*,0,0,3,-2,4
O=C(CCNC(=O)c1ccccc1)Nc1ccc(Cl)c(S(=O)(=O)N2CCCCC2)c1,/,2,0,/,1,7,/
CC(C)C(=O)NC(c1cccs1)c1cc([N+](=O)[O-])c2cccnc2c1O (configuration not stated),4,84*,-5,1,-4,6,79*
Cc1[nH]c(=O)[nH]c(=O)c1S(=O)(=O)Nc1cccc(C(F)(F)F)c1,/,/,8,/,-5,6,/
COc1ccc(/C=C2/C(=O)N(c3nc4ccccc4s3)N=C2CSc2ccc(Cl)cc2)cc1,1,51*,-7,-1,-8,4,18
O=C(Cn1cnc([N+](=O)[O-])n1)c1ccc(O)c(O)c1,-3,56*,2,0,2,12,20
CCOC(=O)c1ccc(N2C(=O)CC(Sc3ncccn3)C2=O)cc1 (configuration not stated),3,40*,0,-1,-3,6,5
COc1cc(C(=O)Oc2c(CN3CCOCC3)cc(Cl)c3cccnc23)cc(OC)c1OC,-3,40*,1,1,4,5,5
CCOC(=O)NC1(Nc2ccc(C)cc2)Oc2ccccc2O1,0,46*,7,-2,4,11,5
CC(C)(C)NC(=O)CN(C(=O)CNS(=O)(=O)c1ccc(Cl)cc1)c1ccc2c(c1)OCCO2,-1,11,12,1,1,2,/
CCCOC(=O)c1cc(-c2ccc(/C=C3/C(=O)N(C)C(=O)C(C#N)=C3C)o2)ccc1Cl,0,58*,7,8,11,7,26*
Cc1ccc(S(=O)(=O)N2CCN(C(=O)CCC(=O)NCc3ccc(F)cc3)CC2)cc1,-8,-7,3,1,12,5,/
Nc1ccc(O)c2c1C(=O)c1ccccc1C2=O,-1,83*,55*,4,82*,44*,46*
O=C(Cn1cc(C(F)(F)F)ccc1=O)Nc1ccccc1,-2,2,5,0,1,3,/
CC(Oc1ccccc1F)C(=O)NNC(=O)CCNC(=O)c1ccccc1Cl (configuration not stated),-7,54*,4,3,-1,3,-1
Cc1ccc(NC(=O)COc2cccc(/C=C3\SC(=S)N(CCC(=O)O)C3=O)c2)cc1Cl,1,40*,5,1,6,1,27*
CCOC(=O)N1CCN(C(=O)c2ccc3c(=O)n4c(nc3c2)CCCCC4)CC1,-1,56*,/,2,/,/,1
CCCNC(=O)Nc1cc(S(=O)(=O)CC)ccc1O,-4,8,-2,-2,2,3,/
CCCCCCCC/C=C\CCCCCCCC(=O)NCCc1ccc(O)c(O)c1,4,70*,8,15*,-27,12,62*
SMILES,CTSL1 counter,pPAFAH FP inh,PAFAH1B2 inh,PP5 primary,PAFAH2 inh,PAFAH1B3 FP inh,pPAFAH confirm
CC(C)(C)N(Cc1ccccc1)C(=O)CN1C(=O)NC2(CCCCCC2)C1=O,/,3,13,1,2,5,/
Cc1ccccc1NC(=O)c1cc[n+]([O-])cc1,-3,0,-4,3,-3,6,/
C=C(C)COC(=O)C1CC2OC2CC1C(=O)OCC(=C)C (configuration not stated),/,/,4,/,-5,6,/
COC(=O)c1c(NC(=O)CCS(=O)(=O)c2ccccc2)sc2c1CCN(C)C2,-9,-1,-1,2,4,6,/
COc1cc(C2CC(=O)N3CN(Cc4ccco4)CSC3=C2C#N)ccc1OCc1ccccc1 (configuration not stated),5,36*,-1,0,5,0,11
CCOC(=O)C1Nc2ccc(OC(F)(F)F)cc2C2C=CCC12 (configuration not stated),-3,5,12,1,14,8,/
CC(=O)Nc1ccc(S(=O)(=O)Nc2cc([N+](=O)[O-])ccc2C)cc1,2,0,1,2,6,-6,/
Cc1ccc(NC(=O)c2ccc(S(=O)(=O)N(C)c3ccccc3)cc2)cc1S(=O)(=O)N1CCOCC1,/,/,1,/,-32,4,/
CC(C)(C)c1ccc(NC(=O)COC(=O)C2=COCCO2)cc1,-8,9,1,0,22,8,/
CN(C(=O)c1cccnc1)c1nnc(-c2cccnc2)s1,0,42*,2,-2,0,-4,3
CC1=NN(c2ccccc2)C(=O)/C1=C/c1c(O)n(-c2ccc(F)cc2)[nH]c1=O,10,54*,47*,7,48*,44*,53*
Cc1coc2c1C(=O)C(=O)c1c-2ccc2c1CCCC2(C)C,16,56*,27*,1,76*,7,70*
O=C(Nc1ccc(N2CCCC2)cc1)c1cc(Br)ccc1Cl,3,47*,4,1,2,6,5
Cc1ccc(/C(O)=C2/C(=O)C(=O)N(CC(=O)O)C2c2ccc([N+](=O)[O-])cc2)cc1 (configuration not stated),0,37*,7,7,1,6,5
O=C1CC(N(O)c2ccccc2)C(=O)N1c1cc(Cl)cc(Cl)c1 (configuration not stated),0,51*,7,3,-4,6,8
O=C1c2ccccc2C(=O)N1Cc1cc(Cl)c(O)c([N+](=O)[O-])c1,-3,4,14,1,4,16,/
Cc1cc(O)ccc1N=Cc1c(C(F)(F)F)[nH][nH]c1=O,5,74*,16,3,27,21,10
COc1ccc2c(-c3ccccc3)cc(SCC(=O)NC(N)=O)nc2c1,4,7,2,0,-6,3,/
NC(=O)c1ccc(SCC(=O)OCC(=O)N2CCN(C(=O)c3ccco3)CC2)c([N+](=O)[O-])c1,-3,5,0,-1,-4,-2,/
COCCN=c1scc(-c2cccs2)n1/N=C/c1ccc(O)c(O)c1O,6,44*,-7,4,9,-6,75*
CN(C)c1ccc(C2Nc3ccccc3C(=O)N2NS(C)(=O)=O)cc1 (configuration not stated),/,/,5,/,1,4,/
Cc1ccc(C2=NCCn3c2c2ccc(C(F)(F)F)cc2[n+]3[O-])cc1,2,5,0,2,8,0,/
O=C(CCCOc1ccccc1)N1CCN(c2ccccc2)CC1,-8,6,3,-1,8,-1,/
